Data as given in PubChem BioAssay (NCATS).
Inconclusive results are not listed. The source made the active and inactive calls. Calls come from the whole dose curve; as a rule, active = well fitted curve in the direction sought with a large enough effect; inconclusive = small, poorly fitted or top-dose-only effect, or another doubt; inactive = no such curve, though single readings can be large; an effect the other way counts as inactive or inconclusive. Peptide text beside a SMILES is read from it.

Biological target: Cytochrome P450 3A4 (Homo sapiens) (UniProt P08684)
Sequence (P08684 whole entry, looked up): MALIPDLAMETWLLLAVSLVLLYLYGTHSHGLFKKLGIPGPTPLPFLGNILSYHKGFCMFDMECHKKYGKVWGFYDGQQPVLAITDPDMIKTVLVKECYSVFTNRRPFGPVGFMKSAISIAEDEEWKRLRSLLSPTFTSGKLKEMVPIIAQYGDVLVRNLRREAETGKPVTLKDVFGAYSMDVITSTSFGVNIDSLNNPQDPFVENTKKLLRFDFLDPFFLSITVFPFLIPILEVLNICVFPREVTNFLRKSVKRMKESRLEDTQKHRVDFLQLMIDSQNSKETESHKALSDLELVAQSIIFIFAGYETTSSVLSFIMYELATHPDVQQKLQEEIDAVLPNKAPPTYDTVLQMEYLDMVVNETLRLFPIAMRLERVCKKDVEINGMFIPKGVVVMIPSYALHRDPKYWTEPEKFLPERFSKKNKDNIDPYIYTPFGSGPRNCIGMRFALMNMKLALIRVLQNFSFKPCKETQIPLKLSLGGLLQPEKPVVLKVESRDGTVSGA
Assay: qHTS Assay for Activators of Cytochrome P450 3A4 (AID 885); note: nearly all actives have a fitted effect of over 65% in size
Settings: recombinant CYP3A4, Luciferin-PPXE luminescence, 60 min; series mostly up to 57.1 µM; activity change, positive = activation: at the top concentration
Method in brief: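 Using 20nM recombinant human CYP3A4 in potassium phosphate (200mM), substrate Luciferin-PPXE at 25uM, luminescent luciferin detection followed a 60-min RT NADPH reaction; data scaled to 57 uM ketoconazole.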

Activity change, positive = activation, inactive:
CCC(C)C(=O)OC1CCC=C2C=CC(C)C(CCC3CC(O)CC(=O)O3)[C@@H]21 (some centres not stated) -73.1%, Cc1cc(O)c(C=O)c2c1C(=O)Oc1c(COC(=O)/C=C/C(=O)O)c(O)c(C(=O)O)c(C)c1O2 -84.7%, C[C@]12C=CC(=O)C=C1CCC1C2C(O)C[C@]2(C)C1CC[C@]2(O)C(=O)CO (some centres not stated) -33.9%, COc1ccc2c(c1)N(C[C@@H](C)CN(C)C)c1ccccc1S2 -34.7% [at 25.6 µM], CCOC(=O)C1=CC(OC(CC)CC)C(NC(C)=O)C(N)C1 (configuration not stated) -50.1%, COc1c(O)cc(O)cc1O -31.9%, Cc1cc(O)c(C=O)c2c1C(=O)Oc1c(C)c(O)c3c(c1O2)C(O)OC3=O (configuration not stated) -43.5%, COc1cc(C2c3cc4c(cc3C(O[C@@H]3OC5COC(c6cccs6)OC5C(O)C3O)C3COC(=O)C23)OCO4)cc(OC)c1O (some centres not stated) -73.1%

Biological target: Cytochrome P450 2D6 (Homo sapiens) (UniProt P10635)
Sequence (P10635 whole entry, looked up): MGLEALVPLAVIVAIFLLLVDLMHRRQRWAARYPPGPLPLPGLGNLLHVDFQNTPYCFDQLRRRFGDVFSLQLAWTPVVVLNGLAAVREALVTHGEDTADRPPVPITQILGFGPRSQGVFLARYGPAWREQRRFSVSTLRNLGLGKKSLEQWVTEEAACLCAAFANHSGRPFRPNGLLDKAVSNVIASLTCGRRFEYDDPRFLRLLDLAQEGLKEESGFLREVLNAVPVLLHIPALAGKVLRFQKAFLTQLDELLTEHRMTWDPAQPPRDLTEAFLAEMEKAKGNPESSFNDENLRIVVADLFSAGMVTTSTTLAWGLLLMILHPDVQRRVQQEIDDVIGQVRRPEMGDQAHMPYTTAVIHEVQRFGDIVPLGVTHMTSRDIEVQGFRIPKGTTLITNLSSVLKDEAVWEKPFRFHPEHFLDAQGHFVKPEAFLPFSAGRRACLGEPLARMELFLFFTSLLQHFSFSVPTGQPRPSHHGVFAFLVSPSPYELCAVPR
Assay: qHTS Assay for Inhibitors and Substrates of Cytochrome P450 2D6 (AID 891); note: nearly all actives have a fitted effect of over 60% in size; note: potency is the fitted concentration of half-maximal effect;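 for activity change, negative = inhibition: luciferin methyl ether substrate demethylated by CYP2D6 with NADPH regeneration; % is set by controls: 0 for no effect and ±100 for the full control effect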
Settings: recombinant CYP2D6, luciferin-ME EGE luminescence; series mostly up to 57.1 µM; activity change, negative = inhibition: at the top concentration
Method in brief: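 Luminescent read-out of luciferin formed by 5 nM human CYP2D6 demethylating 30 uM Luciferin-ME EGE (Km level) over 60 min at room temperature after NADPH regeneration addition. Data normalized to full inhibition by 1.43 uM quinidine.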

Activity change, negative = inhibition, inactive:
C/C(=C\CNc1ncnc2nc[nH]c12)CO -2.98%, CC/C=C\C[C@H]1C(=O)CC[C@@H]1CC(=O)O 9.42%

Potency, active:
COc1ccc2c(c1)N(C[C@@H](C)CN(C)C)c1ccccc1S2 63.1 nM

System: not listed separately
Assay: Confirmation and Secondary Assay for Modulators of Hemoglobin Beta Chain Splicing at IVS2 654 locus (AID 910);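 note: HeLa cells stably carrying EGFP split by mutant beta-globin IVS2-654 intron; % of control where 0% means no effect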
Settings: HeLa EGFP-654 splicing reporter, GFP fluorescence, 48 h; series mostly up to 46.1 µM; activation (splicing correction): at the top concentration
Method in brief: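 HeLa cells stably expressing EGFP interrupted by β-globin IVS2-654 intron, seeded overnight in Opti-MEM/2% FCS, then treated 2 days at 37 °C. Restored splicing read as total peak GFP intensity per well by laser scanning cytometry (488 nm excitation, 500–520 nm emission); 500 nM antisense PNA as control.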

Activation (splicing correction), inactive:
CC1=C(CCC(=O)O)c2cc3nc(cc4[nH]c(cc5[nH]c(cc1n2)c(C)c5C(C)O)c(C)c4C(C)O)C(C)=C3CCC(=O)O (configuration not stated) -1.59% [at 38.3 µM], CCC(C)C(=O)OC1CCC=C2C=CC(C)C(CCC3CC(O)CC(=O)O3)[C@@H]21 (some centres not stated) 2.3% [at 38.3 µM], Cc1cc(O)c(C=O)c2c1C(=O)Oc1c(COC(=O)/C=C/C(=O)O)c(O)c(C(=O)O)c(C)c1O2 15.9%, OCC1OC([S-])[C@H](O)C(O)C1O.[Au+] (some centres not stated) 9.6%, COC(=O)N/N=C/C1=C[N+](=O)c2ccccc2[N+]1=O 5.21%, CN1CC(=O)N=C1N 1.66% [at 38.3 µM], CNC1CC(N)[C@H](O)[C@@H](O[C@@H]2OC(CO)C3OC4(OC(C(N)CO)C(O)C(O)C4O)O[C@@H]3[C@H]2O)C1O (some centres not stated) -2.74% [at 38.3 µM], COC1C=CO[C@@]2(C)Oc3c(C)c(O)c4c(O)c(c(C=NN5CCN(C)CC5)c(O)c4c3C2=O)NC(=O)/C(C)=C\C=CC(C)C(O)[C@@H](C)C(O)C(C)[C@H](OC(C)=O)C1C (some centres not stated) -5.4%, CC(=O)N[C@@H]1C(O)OC(CO)C(O)C1O (some centres not stated) 8.63%, CCC(CCC(C)C1CCC2C3CC=C4CC(O)CC[C@@]4(C)C3CC[C@@]12C)C(C)C (some centres not stated) 1.38% [at 38.3 µM], O=C1OC(CO)C(O)C(O)C1O (configuration not stated) 4%, COc1ccc(CC(N)C(=O)NC2C(CO)OC(n3cnc4c(N(C)C)ncnc43)C2O)cc1 (configuration not stated) -8.77%, CCCC(=O)O[C@]1(C(=O)CO)CCC2[C@@H]3CCC4=CC(=O)CC[C@]4(C)C3C(O)C[C@]21C (some centres not stated) 5.3%, CC[C@@]12CCCN3CCc4c(n(c5ccccc45)[C@](O)(C(=O)OC)C1)C32 (some centres not stated) 8.85%, CC1(C)SC2C(N3C(=O)C(c4ccccc4)NC3(C)C)C(=O)N2C1C(=O)O (configuration not stated) 4.8%, CC1CCC(C(C)C)C(=O)C1 (configuration not stated) 0.804% [at 38.3 µM], CC(=O)N[C@H](CC(C)C)C(=O)O -3.04%, CC(C)C1CCC(C(=O)NC(Cc2ccccc2)C(=O)O)CC1 (configuration not stated) -3.55%, COc1ccc2cc1Oc1ccc(cc1)CC1c3c(cc4c(c3Oc3cc5c(cc3OC)CCN(C)C5C2)OCO4)CCN1C (configuration not stated) 3.34%, CNC1C(OC2C(O[C@@H]3C(O)C(O)[C@@H](N=C(N)N)C(O)C3N=C(N)N)OC(C)[C@@]2(O)CO)OC(CO)C(O)C1O (some centres not stated) 3.36%, CC1C2CCC3C4CC=C5CC(N(C)C)CC[C@@]5(C)C4CC[C@@]32CN1C (some centres not stated) 0.379% [at 38.3 µM], C[C@]12C=CC(=O)C=C1CCC1C2C(O)C[C@]2(C)C1CC[C@]2(O)C(=O)CO (some centres not stated) 3.27%, CCOC(=O)C1=CC(OC(CC)CC)C(NC(C)=O)C(N)C1 (configuration not stated) 0.842%, COc1c(O)cc(O)cc1O 4.8%, CN(C)CCc1c[nH]c2ccc(CC3COC(=O)N3)cc12 (configuration not stated) 3.81%, NCC1CCC(N)C(O[C@@H]2C(O)[C@H](O[C@H]3OC(CO)C(O)C(N)C3O)[C@@H](N)C[C@H]2N)O1 (some centres not stated) 2.64%, OCC1O[C@H](OC2C(CO)O[C@@](O)(CO)C2O)C(O)C(O)C1O (some centres not stated) 5.12%, CC1(C)OC2CO[C@]3(COS(N)(=O)=O)OC(C)(C)OC3C2O1 (some centres not stated) 0.526%, Cc1cc(O)c(C=O)c2c1C(=O)Oc1c(C)c(O)c3c(c1O2)C(O)OC3=O (configuration not stated) 15.7%, CC(=O)OC1CCC2C3CCc4cc(O)ccc4C3CCC12C (configuration not stated) 0.785%, CN(C)CCCOC1C(C(O)CO)OC2OC(C)(C)O[C@@H]21 (some centres not stated) 2.27%, COc1cc(C2c3cc4c(cc3C(O[C@@H]3OC5COC(c6cccs6)OC5C(O)C3O)C3COC(=O)C23)OCO4)cc(OC)c1O (some centres not stated) 3.25%

System: not listed separately
Assay: Confirmation and Secondary Assay for Modulators of Hemoglobin Beta Chain Splicing at IVS2 705 locus (AID 930);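 note: HeLa cells stably expressing the EGFP-705 splicing reporter; GFP fluorescence per well restored by corrected splicing of the IVS2-705 intron in EGFP; % of control where 0% means no effect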
Settings: HeLa EGFP-705 splicing reporter, GFP fluorescence, 48 h; series mostly up to 46.1 µM; activation: at the top concentration
Method in brief: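 Per-well GFP, captured at 1 x 8 µm resolution with 488 nm excitation, served as the read-out for HeLa EGFP-705 cells incubated 2 days with test compound versus DMSO.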

activation, inactive:
CC1=C(CCC(=O)O)c2cc3nc(cc4[nH]c(cc5[nH]c(cc1n2)c(C)c5C(C)O)c(C)c4C(C)O)C(C)=C3CCC(=O)O (configuration not stated) -1.07% [at 38.3 µM], CCC(C)C(=O)OC1CCC=C2C=CC(C)C(CCC3CC(O)CC(=O)O3)[C@@H]21 (some centres not stated) 0.73% [at 38.3 µM], Cc1cc(O)c(C=O)c2c1C(=O)Oc1c(COC(=O)/C=C/C(=O)O)c(O)c(C(=O)O)c(C)c1O2 1.77%, OCC1OC([S-])[C@H](O)C(O)C1O.[Au+] (some centres not stated) 0.147%, COC(=O)N/N=C/C1=C[N+](=O)c2ccccc2[N+]1=O 3.57%, CN1CC(=O)N=C1N 0.288% [at 38.3 µM], CNC1CC(N)[C@H](O)[C@@H](O[C@@H]2OC(CO)C3OC4(OC(C(N)CO)C(O)C(O)C4O)O[C@@H]3[C@H]2O)C1O (some centres not stated) -0.659% [at 38.3 µM], COC1C=CO[C@@]2(C)Oc3c(C)c(O)c4c(O)c(c(C=NN5CCN(C)CC5)c(O)c4c3C2=O)NC(=O)/C(C)=C\C=CC(C)C(O)[C@@H](C)C(O)C(C)[C@H](OC(C)=O)C1C (some centres not stated) 0.908%, CC(=O)N[C@@H]1C(O)OC(CO)C(O)C1O (some centres not stated) 0.559%, CCC(CCC(C)C1CCC2C3CC=C4CC(O)CC[C@@]4(C)C3CC[C@@]12C)C(C)C (some centres not stated) 0.903% [at 38.3 µM], O=C1OC(CO)C(O)C(O)C1O (configuration not stated) 2.91%, COc1ccc(CC(N)C(=O)NC2C(CO)OC(n3cnc4c(N(C)C)ncnc43)C2O)cc1 (configuration not stated) -1.48%, CCCC(=O)O[C@]1(C(=O)CO)CCC2[C@@H]3CCC4=CC(=O)CC[C@]4(C)C3C(O)C[C@]21C (some centres not stated) -1.14%, COC(=O)C(Cc1ccccc1)NC(=O)C(N)CC(=O)O (stereo not drawn) (H-Asp-Phe-OMe; configuration not given here) 3.76%, CC[C@@]12CCCN3CCc4c(n(c5ccccc45)[C@](O)(C(=O)OC)C1)C32 (some centres not stated) -0.442%, CC1(C)SC2C(N3C(=O)C(c4ccccc4)NC3(C)C)C(=O)N2C1C(=O)O (configuration not stated) -0.315%, CC1CCC(C(C)C)C(=O)C1 (configuration not stated) 0.739% [at 38.3 µM], CC(=O)N[C@H](CC(C)C)C(=O)O 1.43%, CC(C)C1CCC(C(=O)NC(Cc2ccccc2)C(=O)O)CC1 (configuration not stated) 0.885%, COc1ccc2cc(C(C)CO)ccc2c1 (configuration not stated) 1.04%, COc1ccc2cc1Oc1ccc(cc1)CC1c3c(cc4c(c3Oc3cc5c(cc3OC)CCN(C)C5C2)OCO4)CCN1C (configuration not stated) 0.457%, CNC1C(OC2C(O[C@@H]3C(O)C(O)[C@@H](N=C(N)N)C(O)C3N=C(N)N)OC(C)[C@@]2(O)CO)OC(CO)C(O)C1O (some centres not stated) 1.68%, CC1C2CCC3C4CC=C5CC(N(C)C)CC[C@@]5(C)C4CC[C@@]32CN1C (some centres not stated) 1.06% [at 38.3 µM], C[C@]12C=CC(=O)C=C1CCC1C2C(O)C[C@]2(C)C1CC[C@]2(O)C(=O)CO (some centres not stated) 5.37%, CCOC(=O)C1=CC(OC(CC)CC)C(NC(C)=O)C(N)C1 (configuration not stated) -0.389%, COc1c(O)cc(O)cc1O 2.48%, CN(C)CCc1c[nH]c2ccc(CC3COC(=O)N3)cc12 (configuration not stated) 1.99%, NCC1CCC(N)C(O[C@@H]2C(O)[C@H](O[C@H]3OC(CO)C(O)C(N)C3O)[C@@H](N)C[C@H]2N)O1 (some centres not stated) -0.844%, OCC1O[C@H](OC2C(CO)O[C@@](O)(CO)C2O)C(O)C(O)C1O (some centres not stated) 0.385%, CC1(C)OC2CO[C@]3(COS(N)(=O)=O)OC(C)(C)OC3C2O1 (some centres not stated) -0.806%, Cc1cc(O)c(C=O)c2c1C(=O)Oc1c(C)c(O)c3c(c1O2)C(O)OC3=O (configuration not stated) 0.395%, CC(=O)OC1CCC2C3CCc4cc(O)ccc4C3CCC12C (configuration not stated) 0.258%, CN(C)CCCOC1C(C(O)CO)OC2OC(C)(C)O[C@@H]21 (some centres not stated) 0.77%, COc1cc(C2c3cc4c(cc3C(O[C@@H]3OC5COC(c6cccs6)OC5C(O)C3O)C3COC(=O)C23)OCO4)cc(OC)c1O (some centres not stated) 1.05%
